Source: PubChem (National Center for Advancing Translational Sciences (NCATS))
Shiga inhibitor – inhibitors of Shiga toxin in Vero cells; Vero cells, Shiga toxin protein synthesis inhibition reporter; inhibition, % at 38.7 µM; 290,000 compounds, 9.2% hits; AID 2315; in the data active = inhibition mostly above about 28%, no sharp cut-off; inactive = mostly below about 43%
Pf growth 96h – P. falciparum growth inhibition at 96 hours; 320,000 compounds, 6.9% hits; Potency, µM (titrated, usually from 28.7 µM), hits mostly inhibitors; P. falciparum luciferase reporter growth, 96 h; AID 504834
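P. falciparum expressing integrated firefly luciferase grown in erythrocytes (2% hematocrit, 0.05% parasitemia final) with compounds for 96 hours at 37 C, 5% CO2. Growth inhibition read as loss of luminescence after adding luciferase detection reagent.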
Cycloheximide cs – affects cycloheximide protein synthesis inhibition readout, counter-screen; max response, %; 300,000 compounds, 12% hits; cell reporter, cycloheximide protein synthesis inhibition counterscreen; AID 2314; in the data active = max response mostly above about 13%, no sharp cut-off; inactive = mostly below about 14%; also: read at 38.3 µM for the half of the compounds with a filed dose
Pf growth 48h – P. falciparum growth inhibition at 48 hours (one generation); P. falciparum luciferase growth in erythrocytes, 48 h; Potency, µM (highest dose often 28.7 µM), most hits filed as inhibitors; 310,000 compounds, 5.9% hits
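Here the parasites carry a stable luciferase gene and grow inside erythrocytes in Albumax-based RPMI medium with compound for one erythrocytic cycle. Activity is scored as loss of luminescent signal.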
NS1 function inh – blocks influenza NS1 protein function | Potency, µM (highest dose often 46.1 µM) | 270,000 compounds, 0.4% hits | AID 2326; calls by dose curve; also: actives are rising curves; nearly all actives have a fitted effect of over 50% in size
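OD600 was taken as the measure of yeast growth restored by compound in an NS1-expressing S. cerevisiae strain. Cells had been washed out of glucose medium and diluted 1:100 into galactose -URA medium, pH 6.0.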
Hits are given with their value; 0 = inactive; ? = inconclusive; - = no result shown; [ ] = dose if it differs, or a comment. Shown are actives, neighbours in structure and some others; about 21% of the full set was active somewhere. Unless noted, calls follow the shape of the dose curve; as a rule, active = well fitted inhibition curve with a large enough effect; inconclusive = small, poorly fitted or top-dose-only effect, or another doubt; inactive = no such curve, though single readings can be large or run the other way.

SMILES	Shiga inhibitor	Pf growth 96h	Cycloheximide cs	Pf growth 48h	NS1 function inh
CCN1CCN(c2cc3c(nn2)Oc2ccccc2N3C)CC1	52.0	0	49.0	0	0
O=C(NCCC1CCCCN1S(=O)(=O)c1ccccc1)C(=O)NCc1ccc(F)cc1 (centres undefined)	-	?	-	10.4µM	-
COc1cc(/C=C(/C(=O)c2cccs2)c2nc3ccccc3[nH]2)ccc1O	111	1.2µM	66	2.1µM	?
COc1cccc(NC(=O)C(=O)N2CCOCC2)c1	49.6	0	40.5	0	0
COc1cccc(-c2cc3c(-n4cccc4)ncnc3o2)c1	43.1	0	0	0	0
CCc1ccccc1NC(=O)/C(C#N)=C/c1ccc(Sc2ccccc2)o1	0	?	0	?	0
CC(C)NC(=O)c1cc(C(=O)c2cc(Cl)ccc2O)coc1=N	0	?	0	0	0
NC(=Nc1ccccc1)Nc1ccccc1	0	?	0	0	0
CC(=O)Nc1ccc(C(=O)Nc2ccc(S(=O)(=O)NCC3CCCO3)cc2)cc1 (centres undefined)	0	0	0	13.1µM	?
S=C(Nc1ccc(Oc2ccccc2)cc1)NC1CCCCCC1	0	0	0	0	0
COc1ccccc1C(=O)Nc1ccc(Br)c2cccnc12	0	?	0	0	0
OCCNc1ncnc2c1c(-c1ccccc1)c(-c1ccccc1)n2Cc1ccco1	0	0	0	-	0
O=S(=O)(c1ccc2c(c1)C(O)c1ccccc1CC2)C(F)(F)F (centres undefined)	-	3.3µM	-	7.4µM	-
COC(=O)C1=C(CS(=O)(=O)c2ccc(Cl)cc2)NC(=O)NC1c1ccc(O)cc1 (centres undefined)	0	?	0	0	0
CC(=O)NC1(c2nnnn2CCOC(=O)Nc2ccc(Cl)cc2)CCCC1	0	0	0	0	-
O=C(COc1ccc2ccc(=O)oc2c1)Nc1c(Cl)cccc1C(F)(F)F	0	0	0	0	0
CS(=O)(=O)c1nc(S(=O)(=O)c2ccc(Cl)cc2)c(N2CCCCCC2)s1	0	13.1µM	0	?	0
O=C1C(=O)c2ccc(-c3ccccc3)cc2-c2ccccc21	0	3.7µM	0	10.4µM	0
COc1ccc(C(=O)COC(=O)c2c(-c3ccccc3)noc2C)c(OC)c1	-	0	-	0	-
Cc1ccc2nc(NC(=O)c3ccc(Br)o3)sc2c1	95	?	45	0	0
CC(C)Oc1ccc(C(=O)NCC(=O)OCC(=O)N(C)Cc2cccs2)cc1	0	0	0	0	-
c1ccc2c(c1)CCc1c-2nc2ccccc2c1N1CCOCC1	0	?	0	15µM	0
CCOc1ccc(C(=O)NNC2CC(=O)N(Cc3ccc(Cl)cc3)C2=O)cc1OC (centres undefined)	0	0	0	?	-
O=S(=O)(Nc1ccc(O)cc1)c1cccc2cccnc12	0	0	0	-	?
CCOc1ccccc1/C=N/n1c(C)nc2ccccc2c1=O	0	0	0	0	0
SMILES	Shiga inhibitor	Pf growth 96h	Cycloheximide cs	Pf growth 48h	NS1 function inh
CCCc1cc(=O)[nH]c(SCC(=O)NN(c2ccccc2)c2ccccc2)n1	0	0	0	0	-
O=C(C1CC1)N1CCC(c2nc(-c3ccc(S(=O)(=O)NCC4CCCO4)cc3)no2)CC1 (centres undefined)	0	0	0	9.28µM	0
CCOc1ccccc1NC(=O)C(OC(=O)c1ccc(CC)cc1)c1ccccc1 (centres undefined)	0	?	0	?	0
Cc1cccc(NC(=O)COc2ccc(/C=C\c3[nH]c(=O)[nH]c(=O)c3[N+](=O)[O-])cc2)c1	0	0	0	0	0
CCOc1ccccc1NC(=O)C1CCCN(S(=O)(=O)c2ccc(OC)c(C)c2)C1 (centres undefined)	0	-	0	10µM	?
COC(=O)/C(=C\Nc1ccc(Cl)cc1Cl)NC(=O)c1ccc(OC)cc1	0	0	0	0	0
CCOc1ccc(OCCCC(=O)NC2=NCCS2)cc1	0	-	0	0	0
O=C(/C=C/c1ccccc1)OCCN1C(=O)c2ccccc2C1=O	0	0	0	0	0
CN(C)CCN(Cc1cc2cc3c(cc2[nH]c1=O)OCO3)C(=S)NCC1CCCO1 (centres undefined)	0	0	0	0	0
Cc1nnc2c(N3CCN(CCO)CC3)nc3ccccc3n12	0	13.1µM	0	0	0
O=C(COC(=O)c1ccccc1Br)Nc1ccc(F)cc1	98.3	0	35.7	0	0
CCOC(=O)c1c(NC(=O)c2c(-c3ccccc3)noc2C)sc(C)c1-c1ccccc1	0	6.6µM	0	-	0
C/C(=N/OC(=O)c1ccc(F)cc1)c1ccc(C)cc1	0	0	0	0	0
CC(C)Oc1ccc(C(=O)NC2CCCCC2)cc1	0	-	46.8	0	0
Cc1cc(CNC(=O)Cn2nc(C)c([N+](=O)[O-])c2C)c2ccccc2n1	0	?	0	0	-
COC(=O)C1=C(C)NC(=O)NC1c1ccc(-c2ccccc2Cl)o1 (centres undefined)	0	3.7µM	0	0	-
CCSc1nnc(NC(=O)CN2C(=O)N(C)C3(CCCCC3)C2=O)s1	-	0	-	0	-
O=c1cc(CN2CCN(c3ccccc3F)CC2)c2cc(O)c(-c3ccccc3)cc2o1	0	2.3µM	0	2.6µM	0
COc1ccc(CNC(=O)c2cccc(N3CCCC3=O)c2)cc1	0	?	0	-	0
CC(C)(Oc1ccc(Cl)cc1)C(=O)O	-	0	-	?	-
Cc1nn(-c2ccc(N3CCCCC3)nn2)c(C)c1CCC(=O)Nc1ccccc1F	62.8	0	21.8	0	0
CNc1nc(SCc2ccc(C)cc2)nc2c1CCCC2	55	13µM	37	7.4µM	0
O=C(CSc1ccc2ccccc2n1)c1ccc2c(c1)OCO2	104	0	53	-	0
CCc1ccc(NC(=S)/N=C(\N)Nc2nc(C)c3cc(CC)ccc3n2)cc1	0	?	0	?	0
Cc1cc(C)c(NC(=O)CSc2nc3c(c(=O)n2C)SC(C)C3)c(C)c1 (centres undefined)	0	?	0	0	0
CCCc1cc(=O)n2c([nH]c3ccccc32)c1C#N	0	-	0	0	0
Cc1ccc(NC(=S)N/N=C/c2cccn2Cc2ccccc2F)cc1	0	?	0	9.28µM	0
